This is a sample that favours compounds with a hit; in the whole collection about 19% have one here.
Chronic BCR inh = qHTS Assay to Find Inhibitors of Chronic Active B-Cell Receptor Signaling | ABC-DLBCL IkBa-CBG/CBR reporter, luminescence ratio, 4 h | Potency, µM (doses to about 46.1 µM), for inactives: top-dose activity change, negative = inhibition, most hits filed as inhibitors | hit rate 0.05% among 340,000; active means well fitted inhibition curve with a large enough effect in the signal ratio, with a control signal flat, not every such curve was filed as active; inconclusive means small, poorly fitted or top-dose-only effect, or effect the other way, or a change in a side signal; the % refers to the signal ratio;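 further: potency means the concentration at half of the fitted maximal effect; plate controls were basal doxycycline-induced cells for no effect and cells given 10 µM MG132 for full effect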
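TMD8 human ABC-DLBCL cells with doxycycline-inducible IκBα–green luciferase fusion and unfused red luciferase, in 0.5% FBS medium; compounds up to 46 uM, 4 h at 37C. Green/red luminescence ratio, filter-overlap corrected, fitted to concentration-response curves.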
MCF10A rerep = A quantitative high throughput screen for small molecules that induce DNA re-replication in MCF 10a normal breast cells. MCF 10A DNA re-replication, Hoechst nuclear intensity, 48 h. hit rate 2.9% among 350,000. Potency, µM (doses to about 46.1 µM), for the others: top-dose activity, positive = re-replication, hits mostly activators; further: potency means the concentration at half of the fitted maximal effect; % of control where 0% means no effect; nearly all actives have a fitted effect of over 50% in size
TDP1 cell CPT = qHTS for Inhibitors of human tyrosyl-DNA phosphodiesterase 1 (TDP1): qHTS in cells in presence of CPT. Potency, µM (series often up to 46.2 µM), inactives show at the top dose activity change, negative = growth inhibition, actives largely listed as inhibitors. hit rate 12% among 420,000. AID 686979, 2013. chicken DT40 Tdp1-/-;hTDP1 cells + 20 nM CPT, ATP luminescence, 48 h; further: potency means the concentration at half of the fitted maximal effect; on the % scale 0 is the no-effect control and ±100 the full control effect; nearly all actives have a fitted effect of over 55% in size
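Cell growth measured by CellTiter-Glo luminescence after a minimum 48 h, 37 C compound exposure with 20 nM CPT in Tdp1-knockout DT40 cells stably expressing hTDP1, seeded 400/well; qHTS titration format.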
SW480 rerep = A quantitative high throughput screen for small molecules that induce DNA re-replication in SW480 colon adenocarcinoma cells. Potency, µM (doses to about 46.1 µM), without a hit: at the top dose re-replication activation, hits mostly activators. hit rate 1.8% among 340,000. SW480 DNA re-replication, Hoechst DNA content imaging, 48 h; further: potency means the concentration at half of the fitted maximal effect; % of control where 0% means no effect; nearly all actives have a fitted effect of over 55% in size
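Treated cells incubate 48 hr (37 C, 5% CO2), are stained 40 min with Hoechst, and nuclear fluorescence is enumerated; a rise in nuclei with high DNA signal marks re-replication.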
IL-1B inflam inh = qHTS for Inhibitors of Inflammasome Signaling: IL-1-beta AlphaLISA Primary Screen | AID 743279, 2014 | THP-1 LPS/ATP IL-1B secretion, AlphaLISA, 16 h; active compounds read low | hit rate 4.7% among 360,000 | activity change, % at 57.5 µM; in the data active means activity change below about -50%; inconclusive means mostly about -30% to -49%; further: on the % scale 0 is the no-effect control and ±100 the full control effect
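Secreted IL-1B measured by AlphaLISA bead assay after 16 h compound exposure of THP-1 cells; compounds (final up to 57.5 uM) added 1 h before LPS (250 ng/mL) and ATP (1.25 mM) stimulation; lower signal means less secretion.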
TDP1 cell noCPT = qHTS for Inhibitors of human tyrosyl-DNA phosphodiesterase 1 (TDP1): qHTS in cells in absence of CPT. DT40 Tdp1-/- hTDP1 cells, no CPT, ATP luminescence, 48 h. hit rate 15% among 420,000. Potency, µM (series often up to 46.2 µM), without a hit: top-dose activity change, negative = growth inhibition, most hits filed as inhibitors; further: potency means the concentration at half of the fitted maximal effect; on the % scale 0 is the no-effect control and ±100 the full control effect; nearly all actives have a fitted effect of over 55% in size
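DT40 Tdp1-/-;hTDP1 cells, no CPT (DMSO vehicle only), 400 cells/well; compounds pin-transferred; ≥48 hr, 37 °C; CellTiter-Glo 30 min RT dark, luminescence read.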
* marks the source's active call; other numbers are inactive results; ? = inconclusive; . = not tested or not shown; [ ] = another dose, or the depositor's remark. Unless noted, the call rests on the fitted dose curve; in most records, active means well fitted curve in the direction sought with a large enough effect; inconclusive means small, poorly fitted or top-dose-only effect, or another doubt; inactive means no such curve, though single readings can be large; an effect the other way counts as inactive or inconclusive.

SMILES	Chronic BCR inh	MCF10A rerep	TDP1 cell CPT	SW480 rerep	IL-1B inflam inh	TDP1 cell noCPT
COc1ccc2nc3cc([N+](=O)[O-])ccc3c(NNc3ccc([N+](=O)[O-])cc3)c2c1	.	0.2%	10.3µM*	0.2%	-7.5	9.2µM*
CC(=O)Nc1nc(C)c(-c2csc(Nc3cccc([N+](=O)[O-])c3)n2)s1	?	?	8.2µM*	14.0%	-50.5*	5.17µM*
Cc1ccc2nc(-c3ccncc3)cc(-c3ccccc3)c2c1	-0.3%	?	?	?	?	?
CC(C)(C)c1cc(/C=N/NC(=O)Cc2nc3ccccc3[nH]2)cc(C(C)(C)C)c1O	20.2%	?	?	?	-0.5	?
Cc1ccc(C)c(NC(=O)CCc2nc(-c3ccc(C(C)(C)C)cc3)no2)c1	.	.	23.1µM*	.	.	16.4µM*
CC(C)C1C(=O)N(Cc2cn(CC3CCCCC3)nn2)CCS(=O)(=O)N1Cc1ccc(-c2ccc(Cl)cc2)cc1 (centres undefined)	.	.	9.2µM*	.	-29.1	7.31µM*
O=C(CN1CCN(c2ccccc2O)CC1)NC(c1ccccc1)c1ccccc1	?	-8.6%	?	-8.5%	-3.6	?
Cc1ccc(C(=O)Nc2ccc(Nc3ccccc3)cc2)c(Cl)c1	?	?	?	-3.6%	-18.8	?
COc1ccc(N2CCN(C(=O)CSc3nnc4c(C)cc5c(C)cc(C)cc5n34)CC2)cc1	?	2.0%	?	11.2%	?	23.1µM*
C=CCOc1nc2c(c(=O)n(Cc3ccc(Cl)cc3)c(=O)n2C)n1C	-0.1%	3.5%	?	-3.1%[9.22 µM]	-10.7	11.6µM*
COc1cc(Cl)c(C)cc1NC(=O)CSc1cc(-c2ccccc2)nc(C)n1	.	.	-20.2%	.	.	-17.0%
Cn1c(=O)c(=O)n(C)c2cc([N+](=O)[O-])c([N+](=O)[O-])cc21	?	?	14.6µM*	8.4%	-101.4*	18.4µM*
Cc1ccccc1CN1[C@@H]2c3ccccc3C[C@@H]2OCCS1(=O)=O	-14.0%	10.2%	?	2.1%	8.9	15.8µM*
CC(C)c1nc2oc3c(N4CCNCC4)ncnc3c2c2c1CCC2	.	-0.8%	-13.8%	-2.8%	-12.8	16.8%
CCOC(=O)c1[nH]c(C)c(CCC(=O)NCc2ccc(OC)cc2)c1C	.	.	-2.1%	.	.	-26.6%
COC(=O)c1ccc(C2c3c(-c4ccccc4O)n[nH]c3C(=O)N2Cc2ccncc2)cc1 (centres undefined)	.	.	18.4µM*	.	.	?
Cc1noc(Cn2c(=O)c3ccccc3n(CC(=O)Nc3ccc(C(C)C)cc3)c2=O)n1	.	.	?	.	.	16.4µM*
Cc1c(Cl)cccc1NC(=O)CCn1nc(C)c2c(C)n(-c3ccccc3)nc2c1=O	.	.	-13.0%	.	.	11.7%
CCOC(=O)c1c(C)oc2nc(C)nc(NC(C)c3ccccc3)c12 (centres undefined)	.	.	20.6µM*	.	.	16.4µM*
CCCCN(CC)CCNC(=O)C1CCCN(c2ncnc3onc(C)c23)C1 (centres undefined)	.	.	-26.2%	.	.	-15.6%
COC(=O)c1ccccc1NC(=O)c1cccc(COc2ccccc2Cl)c1	?	2.59µM*	9.2µM*	?	-6.6	8.2µM*
Brc1ccc(NC2=Nc3ccccc3CC2)cc1	?	?	?	?	-7.8	16.4µM*
O=C(NCC1CCCO1)c1ccc(N2CCCCC2)c([N+](=O)[O-])c1 (centres undefined)	?	10.5%	-7.6%	1.8%	-6.4	17.3%
CC1=C(CCN2CCN(C3CCCC3)C(CCO)C2)C(C)(C)CCC1 (centres undefined)	?	3.8%	20.6µM*	-2.9%	-8.7	?
CCCCNCCS(=O)(=O)NCc1ccc(OC)cc1	.	-8.7%	-1.8%	2.5%	9.1	-9.4%
SMILES	Chronic BCR inh	MCF10A rerep	TDP1 cell CPT	SW480 rerep	IL-1B inflam inh	TDP1 cell noCPT
CNC(=S)N(Cc1ccc(OC)cc1)Cc1cc2cccc(C)c2[nH]c1=O	-1.8%	?	18.4µM*	?	-18.3	20.6µM*
O=C(Nc1cccc(F)c1)C1CCN(S(=O)(=O)c2cccc3nonc23)CC1	-6.4%	?	?	0.5%	?	?
N#C/C(=C\c1cccc(OCC(=O)O)c1)c1nc2ccccc2[nH]1	2.1%	9.8%	3.5%	?	0.0	13.6%
NC(=O)[C@@H]1CCCN1C(=O)c1ccc2nc(Cc3cccc(Cl)c3)oc2c1	-0.2%	3.9%	-23.1%	5.2%	26.9	11.5%
CC(C)c1nnc(SCC(=O)Nc2ccc3c(c2)OCCO3)n1C	3.7%	-2.2%	24.2%	-8.8%	9.0	-2.9%
Cc1cccc(C)c1NC(=O)CN(C)C(=O)C1CC(=O)N(c2cccc3ccccc23)C1 (centres undefined)	2.6%	-1.8%	-0.5%	-7.6%	14.9	3.1%
CCCCCCCCN1C(=O)[C@H](CC(=O)NCC2CCCCC2)C[C@@]2(C(=O)OCC)CCCC=C12	.	.	20.6µM*	.	-51.3*	18.4µM*
CCC(=O)Nc1cccc(C(=O)/C=C/c2ccccc2)c1	?	8.2µM*	4.11µM*	?	-117.4*	5.17µM*
O=C(CCC(=O)c1ccc(Oc2ccccc2)cc1)Nc1cccc(Cl)c1	-7.3%	8.0%	15.8%	-2.2%	0.1	-11.3%
Cc1occc1C(=O)N1CCN(S(=O)(=O)c2ccc(F)cc2)CC1	0.1%	-11.4%	-3.1%	-2.1%	10.8	9.6%
CC(=O)Nc1ccc(-c2ccnc3c2CC(C(=O)NCc2ccccc2)O3)cc1 (centres undefined)	.	.	0.0231µM*	.	60.1	0.0184µM*
Cc1ccc(/C(=N/Nc2ncnc3ccccc23)C(=O)O)cc1	?	11.9%	?	18.4µM*	34.7	?
COc1ccc(NC(=S)NNC(=O)c2ccco2)c(OC)c1	.	-4.0%	5.1%	-4.7%	-6.7	10.8%
COc1ccc(-c2cn3nc(N4CCCC(C(=O)Nc5ccccc5OC)C4)sc3n2)cc1 (centres undefined)	.	.	14.6µM*	.	.	16.4µM*
CC1(C)CC(=O)C2=C(C1)OC(N)=C(C#N)C2C#Cc1ccccc1 (centres undefined)	?	8.91µM*	5.17µM*	?	-96.3*	4.61µM*
CCNC(=S)N/N=C/c1cc(Br)cc(Br)c1OC	-17.1%	-4.7%	5.17µM*	?	0.0	6.51µM*

Screening data (PubChem BioAssay)
